From PubChem BioAssay AID588689 (Southern Research Specialized Biocontainment Screening …, 2011)
In all, about 340,000 compounds went through this assay and about 1,000 (0.29%) were called active. No stated cut-off is given here; in the data, inconclusive means inhibition above about 29% without an active follow-up result; inactive means below that. These entries were drawn from the full list. Entries with a potency or affinity are not part of this list.

Molecular target: Genome polyprotein (Dengue virus type 2 (strain 16681-PDK53)) (UniProt P29991)
Assay: flavivirus cap methylation enzyme inhibition – biochemical, confirmation dose response, primary screen (AID 588689)
Conditions: Dengue-2 NS5 methyltransferase capping enzyme assay, at 25 µM, stronger effect = higher value
[1] = measured here: pilot screen replicate inhibition

SMILES | inhibition | inhibition [1] [%]
CCc1ccc(NC(=O)Cn2ncc3c4ccccc4n(C)c3c2=O)cc1 | -6.09% (inactive) | –
CCCOc1ccc(C(=O)CCC(=O)Nc2ccc(N3CCN(C)CC3)cc2)cc1 | -15.3% (inactive) | –
CCc1c(C)sc(NC(=O)/C=C/C(=O)O)c1C(N)=O | -7.73% (inactive) | –
CCOC(=O)c1c(C)nn(-c2ccc(NC(=O)/C=C/C(=O)O)cc2)c1C | -3.06% (inactive) | –
COC(=O)c1c(NC(=O)/C=C/C(=O)O)sc(C)c1-c1ccc(C)c(C)c1 | 18.9% (inactive) | –
Cc1sc(NC(=O)/C=C/C(=O)O)c(C(N)=O)c1-c1ccc(C(C)(C)C)cc1 | 15.2% (inactive) | –
CCOC(=O)c1c(NC(=O)/C=C/C(=O)O)sc(C)c1-c1ccc(F)cc1 | 23.7% (inactive) | –
COC(=O)c1c(NC(=O)/C=C/C(=O)O)sc(Cc2ccccc2)c1C | 8.38% (inactive) | –
COC(=O)c1c(NC(=O)/C=C/C(=O)O)sc(C)c1-c1ccc(C)cc1 | -1.47% (inactive) | –
CCOC(=O)c1c(NC(=O)/C=C\C(=O)O)sc(C)c1-c1ccccc1 | -5.1% (inactive) | –
NC(=O)C1(N2CCCCC2)CCN(C2CC(=O)N(Cc3cccs3)C2=O)CC1 (configuration not stated) | -7.74% (inactive) | –
O=C(N/N=C/c1ccccc1O)C(=O)Nc1ccccn1 | -0.76% (inactive) | –
CCCn1c(SCc2cc(=O)[nH]c3ccccc23)nc2c1c(=O)n(C)c(=O)n2C | -2.04% (inactive) | -0.155
Cc1ccccc1Cn1c(CN2CCN(C(=O)c3ccco3)CC2)nc2c1c(=O)n(C)c(=O)n2C | -5.56% (inactive) | –
CCc1ccc(NS(=O)(=O)c2ccc3oc(=O)ccc3c2)cc1 | 1.32% (inactive) | 1.83
O=C(NCc1ccccc1)c1cccc(S(=O)(=O)NCc2ccccc2)c1 | -6.73% (inactive) | –
O=C(Nc1ccc(C(F)(F)F)cc1)C1CCCCN1S(=O)(=O)c1ccccc1 (configuration not stated) | -9.59% (inactive) | –
COc1ccc(-n2nc(C(=O)NCC(=O)N(C)Cc3ccccc3)c3ccccc3c2=O)cc1 | -2.44% (inactive) | –
O=C1C(Cl)=C(N2CCCCCC2)C(=O)N1c1ccccc1Cl | 8.59% (inactive) | –
Cc1ccccc1N1C(=O)C(Cl)=C(N2CCCCCC2)C1=O | -0.78% (inactive) | –

SMILES | inhibition | inhibition [1] [%]
Cc1ccccc1N1C(=O)C(Cl)=C(N2CCN(c3ccccc3)CC2)C1=O | -3.27% (inactive) | –
CCc1ccccc1N1C(=O)c2cccc3c(N4CCOCC4)c([N+](=O)[O-])cc(c23)C1=O | -4.86% (inactive) | –
O=C1C(Cl)=C(N2CCCCC2)C(=O)N1c1ccccc1Cl | 16.1% (inactive) | –
CC1=CC(C)(C)C(C(=O)O)C(C(=O)O)C1 (configuration not stated) | -2.42% (inactive) | –
CCOC(=O)/C(C#N)=C1/C=C(C)c2ccccc2N1 | -9.35% (inactive) | –
O=C(O)COc1ccc2c(c1)O/C(=C\c1cccs1)C2=O | -8.5% (inactive) | –
O=C(CSc1nncn1-c1ccccc1)N1CCCC1 | -4.17% (inactive) | –
CCc1ccc(NC(=O)C2CCCN(S(=O)(=O)c3ccc4c(c3)CCCN4C(C)=O)C2)cc1 (configuration not stated) | 2.65% (inactive) | –
CC(C)C(O)P(=O)(OCc1ccccc1)c1ccc(N(C)C)cc1 (configuration not stated) | 1.35% (inactive) | -3.66
CCOC(=O)C1CCCN1C(=O)c1ccc(OC)c(Br)c1 (configuration not stated) | 0% (inactive) | –
Cc1[nH]c2ccc(Br)cc2c(=S)c1C/C=C/Cl | 0% (inactive) | –
CC(=O)c1c(C)oc2c1cc(O)c1ccccc12 | -5.41% (inactive) | –
CC(=O)c1coc2c1cc(O)c1ccccc12 | -0.78% (inactive) | –
CCN(C(=O)CCN1C(=O)c2ccccc2S1(=O)=O)c1ccccc1 | -2.22% (inactive) | –
COc1ccc(C(=O)N2CCOC2CNC(=O)C(=O)NCc2ccc(C)cc2)cc1 (configuration not stated) | 1.73% (inactive) | –
CSc1nc(-c2ccccc2)nc(NC(=O)C(C)C)c1C(C)=O | -10.3% (inactive) | –
O=C(NC1CC2CCCC(C1)N2S(=O)(=O)c1ccccc1)c1ccco1 (configuration not stated) | 1.41% (inactive) | –
CSCC[C@H](NC(=O)c1cccs1)c1nnc2ccccn12 | 5.35% (inactive) | –
Cc1oc2c(cc(NS(=O)(=O)c3ccc(F)cc3)c3ccccc32)c1C(=O)O | 11.6% (inactive) | –
CCOC(=O)c1c(C)oc2ccc(NS(=O)(=O)c3ccc(C(=O)O)cc3)cc12 | 4.37% (inactive) | –

SMILES | inhibition | inhibition [1] [%]
CC(=O)c1c(C)oc2c1cc(NS(=O)(=O)c1ccc(C(=O)O)cc1)c1ccccc12 | 15.7% (inactive) | –
COc1ccc(S(=O)(=O)Nc2cc3c(C(C)=O)c(C)oc3c3ccccc23)cc1 | -1.56% (inactive) | –
O=C(Cn1cnc2ccccc2c1=O)NCC(=O)N1CCN(Cc2ccc3c(c2)OCO3)CC1 | -2.08% (inactive) | –
Cc1cccc(NC(=O)Nc2cnccn2)c1 | -2.65% (inactive) | –
Cn1c(=O)c2c(ncn2CCC(=O)N/N=C/c2cccnc2)n(C)c1=O | 0.78% (inactive) | –
CN1C(=O)N(c2ccc(Cl)cc2)C(C)(O)CC1(C)C (configuration not stated) | -7.17% (inactive) | –
Oc1cccc2cc3cccc(O)c3c(O)c12 | -2.2% (inactive) | –
COc1cc2cccc(OC)c(=O)c2c(O)c1OC | -2.72% (inactive) | –
O=C(COC(=O)CCC(=O)c1cccs1)NCCc1ccccc1 | 10.1% (inactive) | –
Cc1cccc(NC(=O)c2cccc(NC(=O)c3ccco3)c2)c1 | -3.49% (inactive) | –
Cc1cc(-c2ccccc2)nc2[nH]n(-c3ccccc3)c(=O)c12 | 14.4% (inactive) | –
O=c1c2c(C(F)(F)F)cc(C(F)(F)F)nc2[nH]n1-c1ccccc1 | 12% (inactive) | –
COC(C(=O)Nc1ccccc1C(=O)N1CCOCC1)c1ccccc1 (configuration not stated) | -4.55% (inactive) | –
CN1C(=O)C(C)(C)c2cc(S(=O)(=O)NCc3ccc(Cl)cc3)ccc21 | 0% (inactive) | –
O=C(O)/C(=C\c1ccccc1)c1ccccc1 | -3.95% (inactive) | –
O=C(O)c1cc(=O)c2c(Cl)cc(Cl)cc2[nH]1 | -1.47% (inactive) | –
COc1ccc(C(=O)Nc2ccc3nc(N4CCOCC4)sc3c2)cc1OC | -1.84% (inactive) | –
c1csc(-c2cc(N3CCCCC3)c3ccccc3n2)c1 | -2.61% (inactive) | –
O=c1c2ccccc2nc(/C=C/c2ccc([N+](=O)[O-])cc2)n1CCCO | -2.58% (inactive) | –
